Data taken from PubChem BioAssay (NCI).
Values joined by “and” are separate entries in the source; they are usually repeats but may differ in a detail not shown here. Equal entries are not always repeated. About 83,000 compounds went through this panel and 20% of them were active in at least one assay; those are over-represented in the sample as a whole.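 Percent growth is the endpoint: 0 to 100 indicates growth inhibition (40 means 60% inhibition), 0 means no net growth, and negative values indicate cell death.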

Tests used:
Assay in all cases: NCI-60 one-dose screen, 48 h (100 = growth as untreated, 0 = no growth, -100 = all killed)
Settings in all cases: 10 µM unless noted; active = growth percent below 10; inactive = the rest
DU-145 prostate = tested on: DU-145 prostate
K-562 leukemia = tested on: K-562 leukemia
MALME-3M melanoma = tested on: MALME-3M melanoma
MDA-MB-231 breast = tested on: MDA-MB-231 breast
SF-268 CNS = tested on: SF-268 CNS
SF-295 CNS = tested on: SF-295 CNS
SF-539 CNS = tested on: SF-539 CNS
UACC-257 melanoma = tested on: UACC-257 melanoma
M14 melanoma = tested on: M14 melanoma
RXF 393 renal = tested on: RXF 393 renal

Measured: growth

CCCCCCCCCCCCCCCc1ccc(N)c(OC2OC(CO)C(O)C(O)C2O)c1 (stereo not given)
inactive: DU-145 prostate 119% | K-562 leukemia 83.4% | MALME-3M melanoma 22.5% | MDA-MB-231 breast 70% | SF-268 CNS 99% | SF-295 CNS 92.2% | SF-539 CNS 93.4% | UACC-257 melanoma 51.5% | M14 melanoma 82.5%

O=C1OC(c2ccccc2)=N/C1=C\c1ccccc1
inactive: DU-145 prostate 113% | K-562 leukemia 104% | MALME-3M melanoma 86.4% | MDA-MB-231 breast 111% | RXF 393 renal 106% | SF-268 CNS 103% | SF-295 CNS 99% | SF-539 CNS 99.5% | UACC-257 melanoma 96.5% | M14 melanoma 100%

O=C(CO)C(O)C(O)C(O)C(O)CO (stereo not given)
inactive: DU-145 prostate 110% and 109% | K-562 leukemia 108% and 117% | MALME-3M melanoma 109% and 117% | RXF 393 renal 119% and 117% | SF-268 CNS 102% and 104% | SF-295 CNS 105% and 102% | SF-539 CNS 107% and 96.5% | UACC-257 melanoma 93.9% and 95.8% | M14 melanoma 103% and 96.2%

O=C(Cc1ccccc1)c1ccc(O)c(Cl)c1
inactive: DU-145 prostate 18.5% | K-562 leukemia 21.4% | MALME-3M melanoma 50.2% | MDA-MB-231 breast 49.8% | RXF 393 renal 41.7% | SF-268 CNS 41.7% | SF-295 CNS 47.8% | SF-539 CNS 32.9% | UACC-257 melanoma 66.7% | M14 melanoma 30.1%

CCCCNc1ccc(Nc2ccccc2)cc1
inactive: DU-145 prostate 84% | K-562 leukemia 48.9% | MALME-3M melanoma 54.8% | MDA-MB-231 breast 64.4% | RXF 393 renal 83.9% | SF-268 CNS 110% | SF-295 CNS 56.3% | SF-539 CNS 83.8% | UACC-257 melanoma 62.7% | M14 melanoma 87.5%

CC(C)C(C)(C)c1ccc(O)cc1
inactive: DU-145 prostate 107% | K-562 leukemia 50.4% | MALME-3M melanoma 107% | MDA-MB-231 breast 108% | RXF 393 renal 112% | SF-268 CNS 99.8% | SF-295 CNS 118% | SF-539 CNS 99.4% | UACC-257 melanoma 104% | M14 melanoma 105%

CC(C)NC(=O)N/C=C(\C#N)C(N)=O
inactive: DU-145 prostate 107% | K-562 leukemia 116% | MALME-3M melanoma 89.3% | MDA-MB-231 breast 111% | RXF 393 renal 98.9% | SF-268 CNS 101% | SF-295 CNS 102% | SF-539 CNS 97.9% | M14 melanoma 95.3%

CCOC(=O)c1c(C)cc(=O)oc1C
inactive: DU-145 prostate 114% | K-562 leukemia 89% | MALME-3M melanoma 87.7% | MDA-MB-231 breast 96.3% | RXF 393 renal 109% | SF-268 CNS 106% | SF-539 CNS 107% | UACC-257 melanoma 101% | M14 melanoma 98%

CC(=O)NCC(=O)c1ccc([N+](=O)[O-])cc1
inactive: DU-145 prostate 109% | K-562 leukemia 101% | MALME-3M melanoma 101% | MDA-MB-231 breast 97.7% | SF-268 CNS 99.1% | SF-295 CNS 106% | SF-539 CNS 109% | UACC-257 melanoma 101% | M14 melanoma 109%
